Data published in the supplement of paper PMC11417369.
Whole data set: some 25,000 sequences, median “ln(normalized median fluorescence intensity)” near 9.3, cut for the highest 2% near 10. Many of the other results were omitted from the sample, so the highest values are more common in it than they were.

test system: PF3D7_0420300 AP2 domain 1 (GST-tagged); experiment: gcPBM binding intensity (ln(normalized median fluorescence intensity)); higher = stronger DNA binding
How it was run: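 GST-tagged P. falciparum DNA-binding domains produced in E. coli were incubated for 1 h on an Agilent 4 × 180k array of primer-extended double-stranded 36-bp intergenic genomic probes with negative controls. Binding intensity is the highest Masliner-normalised natural-log median intensity across replicate spots of either probe orientation, with bound protein detected by Alexa488 anti-GST antibody at 488 nm.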

In order of falling “gcPBM binding intensity (ln)” value:
1. ATTATAACACCTCCCCCCCTTTTTTTATGAAGACCA [CACACA_negctrl_site1043]  10.4
2. CATATACAGAAACACACACACACATAAATAAATATA [CACACA_site1343]  10.3
3. AACATTATAAGACACACACACACATATATAAATATA [CACACA_site6622]  10.3
4. AACATTATAGGACACACACACACATATATATATATA [CACACA_site4721]  10.2
5. AAACATAAGAGACACACACACATATATAAATAAATA [CACACA_site7674]  10.2
6. TAATAAATAAGACACACACACATATATATATATTAT [CACACA_site1389]  10.2
7. TATCCATATTTGTTCACACACACACCCATTTATATA [CACACA_site3571]  10.2
8. CATATACACGAACACACACACACACGCACAAAAAAA [CACACA_site6376]  10.2
9. TAAATACAGAAACACACACACAAATATATACATACA [CACACA_site2880]  10.1
10. ATAAATATAGGACACACACACATATTATATATATAT [CACACA_site5658]  10.1
11. TAATAAATAGGACACACACACATATATATATATTAT [CACACA_site4891]  10.1
12. AACATTATAAGACACACACACACATATATATATATA [CACACA_site8259]  10.1
13. GTAAGAAACAGACACACACACATATAAATATAAATA [CACACA_site6515]  10.1
14. TATCCATATTTGTTCACACACACACCGATTTATATA [CACACA_site5888]  10.1
15. AACATATACACGAACACACACACATATATATATATA [CACACA_site502]  10.1
16. TGTATCCATATTTGTTCACACACACCCATATTTATA [CACACA_site9190]  10
17. CAAATACAGAAACACACACACATATACATATATATA [CACACA_site3498]  9.97
18. TAAAACATAAGAGACACACACACATATATATATATA [CACACA_site3643]  9.9
19. AACTTTTAGAAGAACACACACATATAGATTATGACC [CACACA_site6256]  9.86
20. CATATACACGAACACACACACATATATATATATATA [CACACA_site4437]  9.84
21. AGGATATGCAGACACACACACATATAGATTTATATA [CACACA_site7100]  9.73
22. TTTGATAAATGATACACACACAATATTTATAAAATA [CACACA_site7040]  9.72
23. TTTTTTTTTTGTTGTTGTACTCTTATATTTTTATAT [XGTACX_site6178]  9.7
24. ATCGTTATATAATGTTGTACTTGTTATATATATATA [XGTACX_site7582]  9.7
25. ATATATATATATCACGCACACACGAATTTTAAATAT [CACACA_site3131]  9.65
26. TGAACACGCACAAATACACACAAAAAAAATAAATAA [CACACA_site6257]  9.63
27. TATATTATGACCACCACACACCTATACACATAACAT [CACACA_site7199]  9.62
28. TATAGTGATATATACACACACTTGTCTTGTAAAAAT [CACACA_site6594]  9.53
29. ATTGTGCTCATCAGCACACACAACATCATGTAATAA [CACACA_site1863]  9.47
30. TTTATAAAAATATACACACATACAAATATGCATATA [CACACA_site712]  9.44
31. ATATAAATTCAAATTACACACATTTATTTTTTTTAC [CACACA_site53]  9.44
32. AGTGTATTAAATTTTGAACACACAAAATAAAACATA [CACACA_site8483]  9.43
33. TTAAAACCAAAACACAGTACATATATATATATATAT [XGTACX_site5668]  9.4
34. ATAAATAAATAAATAAATAAATATACATATACATAT [CACACA_negctrl_site205]  9.39
35. GATGTATTCATACATGCACACGTACATATTTAAATA [CACACA_site9299]  9.34
36. ATCTATAAATTTCCACGTACATATATATATATATAT [XGTACX_site4502]  9.32
37. AGCAAATCAGATAGTAGTACATTTAAATTAGACTTT [XGTACX_site4172]  9.19
38. TTTATACTTGTAAATGCACACATAAGATGCGACTAA [CACACA_site8662]  9.18
39. TATATATATATATATACATGCATTTCTCATGTACAT [TGCATGCA_site621]  9.14
40. TTTTGTTATATTCAATATTTATATATTATAAATATA [CACACA_negctrl_site1705]  9.11
41. TATGGTAACATATGCTGTACAATATAATATGTTTAA [XGTACX_site1601]  9.11
42. TTTTGTTTTTGTAGAGTGCATAAAGAAGATATGTAT  9.1
43. AATCAAAACATTAAAAAGAAAAAATATATATATATA [CACACA_negctrl_site366]  9.03
44. AGCTATTAATTTATTACATGCAAGATTAAAAGACTA [TGCATGCA_site281]  8.99
45. TTTTCAAAATAATATTATATCAAATGCTAAAAAGAA [TGCATGCA_negctrl_site588]  8.96
46. TATTTTATTTTTTTATGTACACAAAAAAAAAAAAAA [XGTACX_site945]  8.63
